Test results from PubChem BioAssay AID488847 (NMMLSC, 2010).
Values joined by “and” are separate entries in the source; they are usually repeats but may differ in a detail not shown here. Equal values may be shown once. Hit rate of the full screen: of about 330,000 compounds, about 1,900 (0.58%) were called active.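 The calls were made as follows: active = inhibition of aptamer binding above 40%, roughly 3 SD of noise, on plates passing a quality check; inactive = the rest.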 The full list was thinned out, with actives kept by preference.

Each compound was assayed against Beta-adrenergic receptor kinase 1 (Homo sapiens) (UniProt P25098) (assay: compounds blocking aptamer binding on GRK2 – biochemical, human GRK2, bead flow cytometry, HTS, primary screen (AID 488847;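 also: median bead fluorescence of bound FAM aptamer so fluorescent compounds give negative values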)). Settings: FAM-aptamer displacement from GRK2, at 10 µM, active compounds read high.
Sequence of Beta-adrenergic receptor kinase 1 (Homo sapiens) (P25098 whole entry, looked up): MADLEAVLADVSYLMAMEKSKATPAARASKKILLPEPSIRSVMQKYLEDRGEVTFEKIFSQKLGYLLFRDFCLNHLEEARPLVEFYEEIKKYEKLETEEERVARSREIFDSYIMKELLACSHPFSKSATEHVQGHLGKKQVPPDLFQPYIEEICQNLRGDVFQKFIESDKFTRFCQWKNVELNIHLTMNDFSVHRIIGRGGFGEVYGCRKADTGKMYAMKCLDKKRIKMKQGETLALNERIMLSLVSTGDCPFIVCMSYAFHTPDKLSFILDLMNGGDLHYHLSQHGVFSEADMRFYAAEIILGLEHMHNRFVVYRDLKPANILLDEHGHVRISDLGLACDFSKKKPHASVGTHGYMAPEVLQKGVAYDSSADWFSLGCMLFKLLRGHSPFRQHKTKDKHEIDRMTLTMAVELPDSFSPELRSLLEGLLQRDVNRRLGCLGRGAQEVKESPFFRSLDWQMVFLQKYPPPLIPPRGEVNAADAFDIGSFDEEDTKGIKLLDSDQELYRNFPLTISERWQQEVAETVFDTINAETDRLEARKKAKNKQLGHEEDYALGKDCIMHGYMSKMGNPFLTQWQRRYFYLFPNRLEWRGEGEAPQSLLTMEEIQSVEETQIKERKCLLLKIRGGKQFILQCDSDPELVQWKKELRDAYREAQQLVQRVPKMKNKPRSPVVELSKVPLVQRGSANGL

Inhibition of aptamer binding, inactive:
Cc1cccc(NC(=S)NCc2ccc3[nH]c4c(c3c2)CCCC4)c1 0%, O=c1[nH]c(CCl)nc2cc(-c3ccc(Cl)cc3)sc12 0%, Cc1ccc(C(=O)COC(=O)CCCC(=O)NC2CCCCC2)cc1[N+](=O)[O-] 0%, CC(C)CN(C(=O)COC(=O)c1ccc(Cl)c(N)c1)c1c(N)n(Cc2ccccc2)c(=O)[nH]c1=O 1%, O=C(c1cccc(S(=O)(=O)N2CCCC2)c1)N(Cc1ccco1)C1CCS(=O)(=O)C1 (centres undefined) 4%, COCCN(C(=O)c1ccccc1F)c1c(N)n(Cc2ccccc2)c(=O)[nH]c1=O 2%, COCCn1c(SCC(=O)c2[nH]c(C)c(C(C)=O)c2C)nc2ccccc2c1=O 0%, CCN(CC(=O)NCc1ccc(Cl)cc1)C(=O)c1c(C)noc1C 0%, O=C(CNC(=O)c1ccc(Br)o1)Nc1ccccc1 1%, N#Cc1c(-c2ccccc2)nc(SCc2ccc([N+](=O)[O-])cc2)[nH]c1=O 5%, C/C(=N\NC(=S)NCc1ccccc1)C1CCCCC1 1%, CCOC(=O)c1sc2nc(CSCC(=O)OCc3ccc(C(=O)OC)o3)[nH]c(=O)c2c1C 2%, COc1ccccc1N1CCN(CC(=O)Nc2ccnn2C2CCCC2)CC1 0%, CC1c2nc3ccccc3n2C(CC(=O)NCCCN2CCOCC2)C(=O)N1Cc1ccccc1 (centres undefined) 0%, O=C(Cc1ccc(Br)cc1)NCCc1ccccc1 1%, CC1(c2ccccc2)CC(C)(C)N(C(=O)c2cc([N+](=O)[O-])cc([N+](=O)[O-])c2)c2ccccc21 (centres undefined) 0%, CC(Sc1nncn1C)C(=O)Nc1cc(C(F)(F)F)ccc1N1CCOCC1 (centres undefined) 0%, O=[N+]([O-])c1cccc2ncccc12 4%, NC(=O)c1ccsc1NC(=O)COC(=O)Cc1n[nH]c(=O)c2ccccc12 2%, COc1ccc(CNc2nc(NCc3ccc(OC)cc3)c3ncn(C4CCCC4)c3n2)cc1 0%, CCC(C)N1C(=O)S/C(=C/c2ccc(Sc3nc4ccccc4[nH]3)o2)C1=O (centres undefined) 1%, CCOc1cccc(OCCCOc2cccc3cccnc23)c1 1%, CN(C)c1ccc(NC(=S)N(CCc2ccccc2)C2CC(=O)N(c3c(Cl)cccc3Cl)C2=O)cc1 (centres undefined) 1%, C/C(=N\Nc1nc(Nc2ccccc2)nc(N2CCOCC2)n1)c1cccs1 0%, COc1ccc(-c2ocnc2C(=O)Nc2ccc3c(c2)CCC3)cc1 8%, C=CC[C@@H](CC(=O)N[C@@H](CO)Cc1ccccc1)C(=O)N[C@H](COC(=O)[C@H](CC=C)CC(=O)OC(C)(C)C)Cc1ccccc1 3%, OC(COc1ccc2c(c1)CCC2)CN1CCN(c2cccc(Cl)c2)CC1 (centres undefined) 0%, O=S(=O)(Nc1cccc(-c2ccc(N3CCOCC3)nn2)c1)c1ccc(Cl)c(Cl)c1 0%, NC(=O)c1nnsc1-c1ccc(-c2snnc2C(N)=O)cc1 1%, CC(C)(C)Nc1nc(-c2ccccn2)nc2ccccc12 0%, COc1ccc(C2c3ccc(O)cc3Oc3ncn(CCCO)c(=N)c32)cc1OC (centres undefined) 0%, CO/N=C(\C(=O)N[C@@H]1C(=O)N2C(C(=O)O)=C(COC(C)=O)CS[C@H]12)c1csc(N)n1 (stereo in doubt) 0% and 38% and 1%, Cc1cc(OCC(=O)N(C)c2c(N)n(Cc3ccccc3)c(=O)[nH]c2=O)c(C(C)C)cc1Cl 1%, Cc1ccccc1C(=O)N1CCC(C(=O)Nc2ccc(S(=O)(=O)N(C)C(C)C)cc2)CC1 0%, Fc1ccccc1Cc1ccc(Cl)nn1 0%, O=C(NCc1ccccc1)[C@H]1C[C@@H]1[C@H](NP(=O)(c1ccccc1)c1ccccc1)c1ccccc1 0%, C/C=C\C=C\C(=O)N1CC2(CC(c3cccc(NC(=O)/C(C)=C\C)c3)=NO2)C[C@H]1C(N)=O (some centres undefined) 1%, CCSc1nc(O)c(C(c2cccc(OC)c2)c2c(O)nc(SCC)[nH]c2=O)c(=O)[nH]1 9%, Cc1cc(C)cc(N(CC(=O)N2CC=C(c3ccccc3)CC2)S(=O)(=O)c2c(C)noc2C)c1 0%, Cc1nn(Cc2ccc(F)cc2)c(C)c1NC(=O)c1cccnc1Cl 5%, CC(CC(=O)Nc1ccccc1)n1ccnc1 (centres undefined) 1%, CCc1ccc2oc(=O)cc(CN3CCCCC3C)c2c1 (centres undefined) 0%, O=C1CSC(=O)N1CCOCCN1C(=O)CSC1=O 3%, CCCNc1c(N)c(=O)c1=O 6%, O=C(c1ccccc1)c1ccc(C(=O)N2CCN(c3ccccc3)CC2)cc1 1%, CCNc1nc(NC(C)C)nc(OCCOC(=O)c2ccccc2)n1 0%

Inhibition of aptamer binding, active:
Cc1ccc(-c2nn(-c3ccccc3)cc2/C=C2\SC(=S)N(CCCCCC(=O)O)C2=O)o1 48%, COc1ccc(Cl)cc1NC(=O)CCS(=O)(=O)c1cc2c(cc1C)NC(=O)CO2 80%, O=C(NNc1ncnc2c1cnn2-c1ccccc1)c1ccco1 97%, O=[N+]([O-])c1ccccc1S(=O)(=O)Nc1cccc2cccnc12 46%, CCC(=C/c1sc2ccc3ccccc3c2[n+]1C)/C=C1\Sc2ccc3ccccc3c2N1C 100%, O=c1[nH]c(SCc2ccccc2)nnc1-c1ccccc1 80%, O=C(c1cnn(-c2ccc(Cl)cc2)c1)c1ccccc1O 47%, CN(Cc1ccccc1)C(=O)c1cccc(C(=O)N(C)Cc2ccccc2)c1 49%, Cc1ccccc1-c1nnn(CC(=O)c2ccc(S(=O)(=O)N3CCCC3)cc2)n1 47%, COc1cc(C(=O)OCC(=O)N(CC(C)C)C2CCS(=O)(=O)C2)ccc1OCC(C)C (centres undefined) 100%, Cc1ccccc1CN1CCN(CC(=O)NCc2ccccn2)C1=O 51%, CCOCCCNC(=O)c1ccc(CS(=O)(=O)c2cccc(C(F)(F)F)c2)o1 48%, COc1ccc(Cl)cc1NC(=O)CCS(=O)(=O)c1ccc(Br)cc1 89%
